Assay results: PubChem BioAssay (NCATS)
Inconclusive results are not listed. Where a call stands in place of a potency, no number is given. Active and inactive are the calls of the source. Calls follow the shape of the dose curve; as a rule, active = well fitted curve in the direction sought with a large enough effect; inconclusive = small, poorly fitted or top-dose-only effect, or another doubt; inactive = no such curve, though single readings can be large; an effect the other way counts as inactive or inconclusive.

Experiments:
[1] = qHTS to identify inhibitors of the type 1 interferon - major histocompatibility complex class I in skeletal muscle: primary screen against the NCATS LOPAC collection (AID 1347405);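 also: human myoblasts with HiBiT tag on endogenous HLA-B stimulated by IFN-beta; lytic HiBiT luminescence reporting HLA-B protein level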
Summary of the method: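 First, engineered myoblasts carrying HLA-B-HiBiT were seeded in medium lacking dexamethasone with 4 ng/ml IFN-beta. After 1 hr, compounds were pinned in (top 46 uM final, 7 points). After 24 hrs at 37 C, luminescence was measured following 10 min lysis.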

[2] = qHTS for inhibitors of adenylyl cyclases using a fission yeast platform: a pilot screen against the NCATS LOPAC library (AID 1347410)
Summary of the method: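 Growth medium went into the plates first, then compounds were pinned (final up to 57 µM), then CHP2027 yeast were added. Plates were incubated overnight (18 h) at 30C in the dark, and GFP was measured by laser scanning cytometry.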

[3] = Validation qHTS assay for inhibitors of Activation Induced Cytidine Deaminase (AID): UDG Counterscreen signal (AID 1347427)
Summary of the method: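 Fluorescence at 560 nm excitation, 665 nm emission reports UDG signal after 250 mM NaOH (2x) addition and 30 min. Enzymes (AID 1 uM, UDG 2 U/mL, at 4/3x) preincubated 10 min with compound, then 4 h with 4x 250 nM DJC20/DJC23 substrate at room temperature.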

Structure (SMILES) | Potency [1] | outcome [2] | Potency [3]
NCCCCN=C(N)N | inactive | inactive | inactive
CC(/C=C/c1cccc(Oc2ccc(F)cc2)c1)N(O)C(N)=O (configuration not stated) | inactive | inactive | inactive
NCCS(=O)O | inactive |  | inactive
NCCCNCCCCNCCCN | inactive | inactive | inactive
N[C@H](C(=O)O)[C@H](O)C(=O)O | inactive | inactive | inactive
[N-]=[N+]=Nc1ccc(C(=O)CSC[C@H](NC(=O)CC[C@H](N)C(=O)O)C(=O)NCC(=O)O)cc1 | inactive | inactive | inactive
CCC(=O)N1CCN(C(=O)c2ccccc2)CC1 | inactive | inactive | inactive
Nc1ncnc2c1ncn2C1CCCO1 (configuration not stated) | inactive | inactive | inactive
O=C(O)c1cc(=O)cc(C(=O)O)[nH]1 | inactive | inactive | inactive
CC(=O)/C(C)=N/O | inactive | inactive | inactive
COC1(C2=NCCN2)COc2ccccc2O1 (configuration not stated) | inactive | inactive | inactive
N[C@H](C(=O)O)c1cc(O)cc(O)c1 | inactive |  | inactive
CC(O)C(O)[C@H]1CNc2nc(N)[nH]c(=O)c2N1 (some centres not stated) | inactive | inactive | inactive
N=C(N)SCCN | inactive | inactive | inactive
CCCCOc1cc(CC2CNC(=O)N2)ccc1OC (configuration not stated) | inactive | inactive | inactive
Nc1ncnc2c1nc(Br)n2C1OC2COP(=O)(O)O[C@@H]2C1O (some centres not stated) | inactive | inactive | inactive
NC(N)=NC(N)=Nc1ccccc1 | inactive | inactive | inactive
COc1ccc(CCn2nnnc2C2(c3ccc(C)cc3)CC2)cc1 | inactive | inactive | inactive
